SENP6 inh – blocks the human protease SENP6; actives 1.8% (n = 330,000); AID 2599; Q9GZR1; Recombinant SENP6 catalytic domain, aminoluciferin luminescence; inhibition, % at 10 µM;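 active = inhibition above about 50% at the single tested dose, limit read from the data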
Target sequence (Q9GZR1 628-1112 limits assumed): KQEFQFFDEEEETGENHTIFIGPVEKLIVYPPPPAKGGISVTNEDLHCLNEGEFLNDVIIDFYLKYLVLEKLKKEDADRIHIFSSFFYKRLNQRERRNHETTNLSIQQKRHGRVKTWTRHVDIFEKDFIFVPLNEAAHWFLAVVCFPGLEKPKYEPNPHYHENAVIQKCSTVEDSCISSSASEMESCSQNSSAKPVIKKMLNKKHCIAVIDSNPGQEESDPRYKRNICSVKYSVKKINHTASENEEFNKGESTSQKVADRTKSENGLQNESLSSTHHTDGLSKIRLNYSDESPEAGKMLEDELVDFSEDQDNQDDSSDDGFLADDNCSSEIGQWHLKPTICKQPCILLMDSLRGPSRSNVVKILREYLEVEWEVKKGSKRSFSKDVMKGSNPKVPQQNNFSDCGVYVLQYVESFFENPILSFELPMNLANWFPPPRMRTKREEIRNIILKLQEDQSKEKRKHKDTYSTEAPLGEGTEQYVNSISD
SENP7 inh – blocks the human protease SENP7. actives 1.5% (n = 330,000). inhibition, % at 5 µM. AID 434973. recombinant SENP7, Z-RLRGG-aminoluciferin luminescence, 40 min;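 active = inhibition above about 50% at the single test dose, limit read from the data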
AHR activator – activates the human aryl hydrocarbon receptor | actives 2.5% (n = 320,000) | P35869 | activation, % at 5 µM | AHR-responsive luciferase reporter cells, luminescence; in the data active = activation above about 47%
SENP8 block-1 – inhibitors of human SENP8 protease; Q96LD8; recombinant SENP8, Nedd8 substrate fluorescence; inhibition, % at 20 µM; actives 0.64% (n = 360,000); AID 602440; in the data active = inhibition mostly above about 40%, no sharp cut-off; inactive = mostly below about 27%
SENP8 block-2 – blocks the human protease SENP8; AID 2540; Q96LD8; actives 1.2% (n = 330,000); inhibition, % at 10 µM; purified SENP8, Z-RLRGG-aminoluciferin cleavage, luminescence; in the data active = inhibition above about 50%
EBI2 block – EBI2 (human) antagonism. EBI2 beta-arrestin recruitment, luminescence, 7a,25-OHC stimulated. inhibition, % at 5 µM. actives 0.81% (n = 360,000). AID 651636. P32249; in the data active = inhibition above about 38%;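 note: enzyme fragment complementation signal reports receptor beta-arrestin coupling in cells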
Of the large screens only hits and unclear results are named; the others gave an inactive call. Sampled rows, rich in hits. Any-hit rate of the full collection: about 5%.

COc1cccc(NC(=O)N(C)C[C@H]2OCc3cnnn3CCCC(=O)N([C@H](C)CO)C[C@@H]2C)c1	none (no result: SENP6 inh, SENP7 inh, AHR activator, SENP8 block-2)
CN1C[C@@H]2C[C@@H](c3cccn3-c3nccs3)N3CCC[C@@]23C1=O	none
Cc1ccc(S(=O)(=O)/N=C2/C=C(Sc3ncn[nH]3)C(=O)c3ccccc32)cc1	AHR activator 57.0 (no result: SENP6 inh, SENP7 inh, SENP8 block-2)
CCOc1ccc(/C=C2\SC(=S)N(NS(=O)(=O)c3ccc(C)cc3)C2=O)cc1OC	SENP8 block-1 43
Nc1ccccc1C(=O)NN=Cc1cccnc1	none (no result: SENP6 inh, SENP7 inh, AHR activator, SENP8 block-2)
Cc1ccc(C(=O)Oc2oc(-c3ccccc3)nc2C=Nc2ccc(N(C)C)cc2)cc1	AHR activator 58
Cc1cc(Cl)c(C(=O)Nc2cccc(C(F)(F)F)c2)c(C)n1	none
Cn1c(O)c(/C=N/NC(=O)c2cc3ccccc3cc2O)c2ccccc21	SENP6 inh 97.1, SENP8 block-2 92.8
Cc1ccccc1N(CC(=O)Nc1ccc(F)cc1)S(C)(=O)=O	AHR activator 69
CCOC(=O)C/C(=N\Nc1ncnc2ccccc12)c1ccccc1	AHR activator 69
CCOc1ccccc1C(=O)Nc1nnc(C(C)C)s1	AHR activator 57
CN(C)c1ccccc1C(=O)N1CCC(n2nccc2NC(=O)C2CC2)CC1	none
O=C1/C(=C\c2ccc([N+](=O)[O-])cc2)CCc2ccccc21	SENP6 inh 82.4, SENP7 inh 86.9, SENP8 block-2 90.8
Cc1cccc(-c2ocnc2C(=O)Nc2ccccc2NC(=O)c2ccccn2)c1	AHR activator 55.8
CCCn1cnc2cc(NCc3ccc(Br)cc3)ccc21	AHR activator 86.9
CCN1CCCC1CNC(=O)c1cc2c(-c3ccc(Cl)cc3)nn(C)c2s1 (stereo unspecified)	AHR activator 59.3
CCCCCCOc1ccc(/C(C)=N/NC2=NCCN2)cc1[N+](=O)[O-]	none
CC(=O)c1c(C)[nH]c(C(=O)Nc2ccc(C)c(C)c2)c1C	none
O=C(/C=C/c1ccco1)Nc1ccccc1N1CCCC1	AHR activator 73
O=C(/C(=N\Nc1ccccc1)Sc1nnnn1-c1ccccc1)c1ccccc1	none
Nc1nc2nc(-c3ccccc3)cc(C(F)(F)F)c2s1	AHR activator 67.8
O=C(O)c1ccc2c(c1)OCCCO2	none
Cn1ncc([N+](=O)[O-])c1C(=O)Nc1ccc(-c2ccccc2)cc1	AHR activator 72.6
NC(=O)CN(C/C=C/c1ccccc1)C/C=C/c1ccccc1	AHR activator 55.1
CCCn1c(SCC(=O)NCCc2ccccc2)nnc1-c1ccco1	none
COc1cc(-c2nc(-c3ccccn3)no2)cc(OC)c1OC	none
Cc1ccc(C)c(NCCCCC(=O)O)c1	none (no result: SENP6 inh, SENP7 inh, AHR activator, SENP8 block-2)
Cc1ccc(C(=O)Nc2cccc(C(F)(F)F)c2)cc1NC(=O)c1c[nH]c2cc(C(F)(F)F)ccc2c1=O	AHR activator 58
Cc1nn(CC#N)c(=O)n1-c1ccc(Cl)cc1	none
CCCCNC(=O)c1cc2c(-c3ccc(Cl)cc3)nn(C)c2s1	AHR activator 50.4
Cc1c(CCC(=O)O)c(=O)oc2cc(OCc3ccccc3F)ccc12	none
COc1ccccc1NC(=O)C(C)OC(=O)C1COc2ccccc2O1 (stereo unspecified)	none
Cc1[nH]c2ccccc2c1/C=N/NC(=O)c1cc(-c2ccncc2)nc2ccccc12	AHR activator 56.6
Cc1c(C2(O)CCCCC2)[nH]c2cc(C(F)(F)F)ccc12	AHR activator 47.9
Cc1cc(C)c2nc(-c3ccccn3)cc(C(=O)N3CCCC3)c2c1	AHR activator 55.9
O=C(COc1cc(F)ccc1[N+](=O)[O-])Nc1cc(S(=O)(=O)N2CCCC2)ccc1Cl	none (no result: AHR activator)
Clc1nnc(NN=C2CCCC2)c2ccccc12	AHR activator 51
Cc1nc(Nc2ccncc2)c2oc3ccccc3c2n1	none
O=C(CSc1n[nH]c(-c2ccccc2F)n1)NCC(=O)Nc1ccc(F)c(F)c1F	none
O=C(N/N=C/c1c[nH]c2ccccc12)c1cccc([N+](=O)[O-])c1	AHR activator 69.8
CN1CCN(c2ccc(Cl)cc2NC(=O)CCN2C(=O)c3ccccc3C2=O)CC1	none
CCOc1ccccc1CNCCOC	none
CCc1c(C(=O)Nc2cc(C)ccc2OC)[nH]c(C)c1C(C)=O	AHR activator 51.7
O=C(NC(=S)Nc1ccccc1N1CCCC1)c1ccccc1Br	AHR activator 74.8
COc1ccc(NC(=O)[C@@H](NC(N)=O)C(C)C)cc1Cl	none
CCOP(=O)(OCC)C(Nc1ccc(OC)cc1)c1ccco1 (stereo unspecified)	none
CCOc1ccccc1C(=O)Nc1cccc2cccnc12	AHR activator 74
COc1ccc(C2c3[nH]c4ccccc4c3CCN2C(=O)Cc2nonc2C)c(F)c1 (stereo unspecified)	none
O=C(Nc1nc2ccccc2[nH]1)c1cc2ccccc2o1	AHR activator 56.4
Cc1ccc(N=C2NC(=O)/C(=C\c3cccs3)S2)cc1C	none
COc1ccccc1C1=CC(=O)C[C@H](c2ccc(Cl)cc2)C1	none
CCOC(=O)Nc1sc2nc(C)cc(C)c2c1-n1cccc1	AHR activator 70
Cc1cc(=O)oc2cc(NC(=O)c3ccccc3Cl)ccc12	AHR activator 63.0
NS(=O)(=O)c1ccc(N/N=C/c2ccc(O)c(O)c2O)c([N+](=O)[O-])c1	SENP8 block-1 105.5 (no result: SENP6 inh, SENP7 inh, AHR activator, SENP8 block-2)
COc1cc(/C=N/NC(=O)c2cccs2)ccc1O	none
COc1ccc2c(c1)C(CC(C)=O)N(c1ccc(-c3cccnc3)cc1)C(c1ccsc1)=C2 (stereo unspecified)	none (no result: SENP6 inh, SENP7 inh, AHR activator, SENP8 block-2)
COc1cc(OC)cc(C(=O)NC(=S)NCc2ccco2)c1	AHR activator 64.2
CC(=O)C1=C(O)C(=O)N(c2ccc(Br)cc2)C1c1ccc(Br)cc1 (stereo unspecified)	AHR activator 49
Cn1ncc([N+](=O)[O-])c1C(=O)Nc1ccc2c(c1)OCCO2	none
Cc1ccsc1C(=O)Nc1nc2ccccc2[nH]1	SENP6 inh 98.6, SENP7 inh 98.3, AHR activator 110.6, SENP8 block-2 94.7
NCCCn1c(C(=O)c2cc(Cl)c(N)c(Cl)c2)c2ccc(C(F)(F)F)cc2[n+]1[O-]	AHR activator 57
CCOC(=O)C(C(=O)OCC)c1cc(Br)c2noc3c2c1C(=O)c1ccccc1-3	SENP6 inh 65.4, SENP8 block-1 87.1
c1ccc(Cn2nnc3c(Nc4ccc5c(c4)OCO5)nc(C4CC4)nc32)cc1	AHR activator 69.6
CSCCC(C(=O)NC1CCCC1)n1c(C2CCCC2)nc2ccccc21 (stereo unspecified)	none (no result: SENP6 inh, SENP7 inh, AHR activator, SENP8 block-2)
CSc1nc(O)c(/C=C2\C=Nc3ccccc32)[nH]1	AHR activator 76.0
COc1ccc(Br)cc1C(=O)Nc1ccccc1N1CCCC1	none
COc1ccc(NC(=S)NC(=O)/C=C/c2ccco2)c(OC)c1	AHR activator 68

Compound activity deposited in PubChem BioAssay by several laboratories.
